Assay results published in PubChem BioAssay (NCI).
The panel holds about 79,000 compounds, 15% with a hit somewhere; the sample as a whole holds those more often. The source made the active and inactive calls. Rule as the data show it: active = growth inhibition above about 70%; inactive = the rest.

Tests used:
[1] = NCI Yeast Anticancer Drug Screen. Data for the rad50 strain (AID 155);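 also: 0% = growth of vehicle-only cultures of the same strain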; conditions: S. cerevisiae rad50 strain growth inhibition; at 50.0 µM; hits give high values
Summary of the method: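 DNA repair mutant yeast, compound exposure, growth read-out; inhibition is taken relative to vehicle.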

[2] = NCI Yeast Anticancer Drug Screen. Data for the mec2-1 strain (AID 157); conditions: S. cerevisiae mec2-1 strain, at 50.0 µM, hits give high values
Summary of the method: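 Compounds were applied to mec2-1 yeast cells. Their growth was then compared with that of vehicle-treated cultures to give growth inhibition.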

[3] = NCI Yeast Anticancer Drug Screen. Data for the sgs1 mgt1 strain (AID 161);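 also: 0% = growth of cultures given vehicle only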; conditions: S. cerevisiae sgs1 mgt1 strain, at 50.0 µM, hits give high values
Summary of the method: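 Yeast cells carrying a defined DNA-repair defect were exposed to test compounds. Growth inhibition was measured relative to vehicle-treated controls.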

[4] = NCI Yeast Anticancer Drug Screen. Data for the cln2 rad14 strain (AID 165);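 also: 0% = growth equal to vehicle treated cultures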; conditions: S. cerevisiae cln2 rad14 strain, at 50.0 µM, hits give high values
Summary of the method: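 Strain: cln2 rad14 yeast, altered in cell cycle control and DNA damage repair. Read-out: growth inhibition vs vehicle.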

[5] = NCI Yeast Anticancer Drug Screen. Data for the bub3 strain (AID 167); conditions: S. cerevisiae bub3 mutant strain, at 50.0 µM, hits give high values
Summary of the method: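 In this screen, a yeast mutant lacking normal mitotic checkpoint function is challenged with compound. Relative growth versus vehicle gives the inhibition value.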

[6] = NCI Yeast Anticancer Drug Screen. Data for the mlh1 rad18 strain (AID 175); conditions: S. cerevisiae mlh1 rad18 strain growth inhibition; at 50.0 µM; hits give high values
Summary of the method: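 A repair-deficient yeast strain is exposed to test compound, and growth is scored relative to vehicle-treated controls.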

Measured: growth inhibition

CCOC(=O)C1=C(C)N(NC(=O)OC)C2(N)N(NC(=O)OC)C(C)=C(C(=O)OCC)C12C#N (configuration not stated)
inactive: [1] -13.3% | [2] -3.2% | [3] -7.45% | [4] -5.7% | [5] 2.5% | [6] -18.4%

Cc1ncc(CSc2ccccc2N)c(CO)c1O
inactive: [1] -10.8% | [2] -10.1% | [3] -22.5% | [4] 48.2% | [5] 5.5% | [6] -4.55%

c1ccc2c(c1)ccc1ccc3ocnc3c12
inactive: [1] 6.45% | [2] -0.95% | [3] -3.15% | [4] -6.6% | [5] 9.15% | [6] 10%

CC1(C)OCC(Cc2ccc3c(c2)OCO3)CO1
inactive: [1] 1.7% | [2] -11.1% | [3] -5.75% | [4] -32.2% | [5] 22.5% | [6] 2.25%

CCN(CC)CCNC(=O)c1c(C)cc(C)cc1C
inactive: [1] -5.1% | [2] 0.2% | [3] -0.3% | [4] -53.2% | [5] -1.95% | [6] 10.8%

CC(=O)Nc1ccc(C(=O)NN2C(=O)C(Cl)C2c2ccc([N+](=O)[O-])cc2)cc1 (configuration not stated)
inactive: [1] -0.05% | [2] 19.6% | [3] -2.05% | [4] 1.45% | [5] -24.4% | [6] 8.3%

NCC(O)COCc1ccccc1 (configuration not stated)
inactive: [1] -16.1% | [2] -24.4% | [3] -1.65% | [4] -28.1% | [5] -1.6% | [6] -0.35%

CCOC(=O)C(=C/C=C/NCCc1c[nH]c2ccccc12)C(=O)OCC
inactive: [1] -23.1% | [2] -44.5% | [3] -20.8% | [4] -10.2% | [5] -15.2% | [6] -26.2%

COc1ccc(C(CC(C)(C)C)c2ccc(OC)cc2)cc1
inactive: [1] -0.9% | [2] -9% | [3] 5.15% | [4] -44.5% | [5] -11.9% | [6] -11.1%

N#C/C(=C/c1cccc2ccccc12)C(N)=O
inactive: [1] 21.6% | [2] 32.9% | [3] 28.4% | [4] 6.2% | [5] 28.6% | [6] 26.1%

Nc1ncnc2c1N=C(c1ccccc1)CC(c1ccccc1)N2 (configuration not stated)
inactive: [1] -8.75% | [2] -5.15% | [3] -4.15% | [4] 3.15% | [5] -35.4% | [6] 2.6%

NCC1OCOC2C(C(=O)O)OCOC12 (configuration not stated)
inactive: [1] 10.6% | [2] 2.6% | [3] 14.3% | [4] -16% | [5] 3.8% | [6] -3.7%

CCCCCCCCCCCC(=O)OCc1ccccc1
inactive: [1] -3.9% | [2] 17.8% | [3] 3.1% | [4] 18.2% | [5] -3.5% | [6] 25.8%

O=C(NC(Cc1ccc(O)cc1)C(=O)O)C(=O)c1c[nH]c2ccc([N+](=O)[O-])cc12 (configuration not stated)
inactive: [1] 3.45% | [2] 1.45% | [3] -23.1% | [4] 0.45% | [5] 2.8% | [6] 26.9%

CSC1(C)C(=O)Nc2ccc(C(F)(F)F)cc21 (configuration not stated)
inactive: [1] 9.35% | [2] 4.8% | [3] -0.05% | [4] 17.7% | [5] -6.15% | [6] 0.1%

CCCCN(CCCC)CC(O)c1c2cccc(Cl)c2cc2c(Cl)cccc12 (configuration not stated)
active: [1] 98.9% | [2] 99.5% | [3] 78.6% | [4] 93.3% | [5] 98.8% | [6] 99.1%

CCSCC1C=CC(n2cnc3c(N)ncnc32)O1 (configuration not stated)
inactive: [1] -10.3% | [2] -29.2% | [3] -22.1% | [4] -0.25% | [5] 5.55% | [6] 10.1%

CC/C=C(\C)C(C#N)(CC)C(=O)OCC (configuration not stated)
inactive: [1] 4.65% | [2] -12.7% | [3] -4.6% | [4] 2.75% | [5] -20.4% | [6] 9.2%

NC(CC1C=CCCC1)C(=O)O (configuration not stated)
inactive: [1] -26.4% | [2] -16.1% | [3] 1.85% | [4] -52.3% | [5] 7.1% | [6] -4.3%

CC(=O)n1oc2ccc(Br)cc2c1=O
inactive: [1] -3.6% | [2] 1.2% | [3] -7.8% | [4] -5.4% | [5] 9.25% | [6] 9.75%

[Cl][Co][Cl].[NH-]CCC[NH-].[NH-]CCC[NH-]
inactive: [1] 1.5% | [2] 21.3% | [3] 13.3% | [4] 10.2% | [5] -4.4% | [6] 16.7%

OCCCNc1nc2cc(Cl)ccc2o1
inactive: [1] 9.2% | [2] 22.6% | [3] 16.1% | [4] -31.1% | [5] 7.9% | [6] -14.9%

CCCCN(CCCC)c1ccc(S(=O)(=O)c2ccc(N(CCCC)CCCC)cc2)cc1
inactive: [1] 19.1% | [2] 4.95% | [3] 9.4% | [4] 30.4% | [5] -2.35% | [6] 18.6%

C/C=C/C(O)CC (configuration not stated)
inactive: [1] 13.8% | [2] -38.4% | [3] 3.2% | [4] -0.85% | [5] -10.8% | [6] 0.5%

CN(C)C(=O)c1ccc[n+](CC(=O)Nc2ccccc2)c1
inactive: [1] 0.7% | [2] -3.85% | [3] 13.1% | [4] -1.25% | [5] 4.05% | [6] -4.4%

CCOC(=O)c1c(N)[nH]c(SSc2[nH]c(N)c(C(=O)OCC)c2C(=O)OCC)c1C(=O)OCC
inactive: [1] 25.6% | [2] 3.85% | [3] 30.3% | [4] 13.7% | [5] 17.8% | [6] 20.3%

CC(=O)Oc1ccc2c(c1)oc1c3ccc(OC(C)=O)cc3n(C)c(=O)c21
inactive: [1] -20.1% | [2] -44.8% | [3] -16% | [4] -4.3% | [5] -7.95% | [6] -23.4%

O=C1CSC(c2c(F)cccc2Cl)N1c1nncs1 (configuration not stated)
inactive: [1] 9.4% | [2] -2% | [3] 31.4% | [4] 13% | [5] 29.6% | [6] 10%

O=C(O)C1CC(Cl)C(Cl)CC1C(=O)O (configuration not stated)
inactive: [1] -2.9% | [2] -27.1% | [3] 0.85% | [4] 0.2% | [5] -19.2% | [6] -5.1%

CC1=C(/C=C/Cl)CC(Cl)C(C)(Cl)C1 (configuration not stated)
inactive: [1] -2.25% | [2] -10.4% | [3] -4.5% | [4] 12.5% | [5] -0.45% | [6] -45.2%

CC(C)C(=O)/C=C/c1ccc(Br)cc1
inactive: [1] 29.9% | [2] -4.95% | [3] 1% | [4] 2.6% | [5] -14.8% | [6] 24.9%

CCOC(=O)/C(Cc1ccc2c(c1)OCO2)=N\O
inactive: [1] -3.05% | [2] -16.1% | [3] -12.9% | [4] -2.25% | [5] 2.25% | [6] -1.1%

O=C(Nc1cc(Cl)ccc1Cl)C(=O)C(c1cnc2ccccc2n1)[N+](=O)[O-] (configuration not stated)
inactive: [1] 12.7% | [2] 6.3% | [3] -23.8% | [4] 36.1% | [5] 34.1% | [6] 13.3%

C=CCOCC(CCl)OC(=O)C(C)C (configuration not stated)
inactive: [1] -4.95% | [2] -11.8% | [3] -13.3% | [4] -9.9% | [5] 0.7% | [6] -20.2%

CN(CC#N)CC#N
inactive: [1] 19% | [2] 9.6% | [3] 8.75% | [4] -1.6% | [5] 20.1% | [6] 0.3%

NS(=O)(=O)c1ncc(C(=O)N2CCN(Cc3ccccc3)CC2)[nH]1
inactive: [1] -6.15% | [2] -7.75% | [3] 7.2% | [4] -11.7% | [5] 1.05% | [6] 6.95%

Cc1cc2c(C(C)C)c(O)c(O)c(C=Nc3ccc(-c4ccccc4)cc3)c2c(O)c1-c1c(C)cc2c(C(C)C)c(O)c(O)c(C=Nc3ccc(-c4ccccc4)cc3)c2c1O
inactive: [1] -24.2% | [2] -10.4% | [3] -24.2% | [4] -15.2% | [5] -8.5% | [6] -7.4%

COc1ccc(OC)c2c(Cl)cc(NCCCN3CCN(CCCNc4cc(Cl)c5c(OC)ccc(OC)c5n4)CC3)nc12
inactive: [1] 13.5% | [2] 16.4% | [3] 21.8% | [4] -24.1% | [5] 4.65% | [6] 25.1%

COc1ccc(C(C#N)C(=O)C(=O)Nc2ccc(C)cc2C)cc1OC (configuration not stated)
inactive: [1] -30.6% | [2] 19.6% | [3] 42% | [4] -22.9% | [5] 48.2% | [6] 28.8%

O=C1/C(=C/C=C/c2ccccc2)CCC1CNc1ccc(Br)cc1 (configuration not stated)
inactive: [1] -20.2% | [2] -11.7% | [3] -17.8% | [4] 16.9% | [5] -15.4% | [6] 9.5%

Nc1nc(Cl)cc(Nc2cc(Cl)cc(Cl)c2)n1
active: [1] 83.2% | [3] 79.7% | [6] 82.3%
inactive: [2] 53.6% | [4] 63.7% | [5] 59.6%

CC(C)NC(=O)OCc1c(COC(=O)NC(C)C)c(Sc2ccccc2)n2c1CCC2
inactive: [1] 6.6% | [2] -17.1% | [3] 1.85% | [4] -27.6% | [5] 9.1% | [6] 16.2%
